B1: PhoQ; a variant is named by its letters at X, in order, P23837 (parent)
chain: MKKLLRLFFPLSLRVRFLLATAAVVLVLSLAYGMVALIGYSVSFDKTTFRLLRGESNLFYTLAKWENNKLHVELPENIDKQSPTMTLIYDENGQLLWAQRDVPWLMKMIQPDWLKSNGFHEIEADVNDTSLLLSGDHSIQQQLQEVREDDDDAEMTHSVAVNVYPATSRMPKLTIVVVDTIPVELKSSYMVWSWFIYVLSANLLLVIPLLWVAAWWSLRPIEALAKEVRELEEHNRELLNPATTRELTSLVRNLNRLLKSERERYDKYRTTLTDLTHSLKTPLXXLQXXLRSLRSEKMSVSDAEPVMLEQISRISQQIGYYLHRASMRGGTLLSRELHPVAPLLDNLTSALNKVYQRKGVNISLDISPEISFVGEQNDFVEVMGNVLDNACKYCLEFVEISARQTDEHLYIVVEDDGPGIPLSKREVIFDRGQRVDTLRPGQGVGLAVAREITEQYEGKIVAGESMLGGARMEVIFGRQHSAPKDE

The source of these data is a collection of fitness landscapes (doi:10.1126/science.1257360).

In all, about 140,000 sequences were measured (“enrichment ratio after two sorts for PhoP signalling”: median about 0, highest 2% from about 11 on). The sample as a whole holds a higher share of the highest values than the screen did.

The experiment covers variants of B1. In words: enrichment ratio after two sorts for PhoP signalling (ratio (wild type AVST 3.29)); higher = more functional. The note with it: with PhoP (E. coli).
LESG: the enrichment ratio is at most 0.25.

With KRHA, the enrichment ratio was at most 0.25.

As to DVYV, the enrichment ratio is at most 0.25.

In the case of SDAE, the enrichment ratio was at most 0.25.

For the variant YELP, the enrichment ratio is at most 0.25.

For EIRK, the enrichment ratio is at most 0.25.

Regarding ESAA, the enrichment ratio was at most 0.25.

For the variant EVKR, the enrichment ratio is at most 0.25.

On to KHRA, for which the enrichment ratio was at most 0.25.

For the variant IFHG, the enrichment ratio was at most 0.25.

Turning to MCIH, the enrichment ratio is at most 0.25.

As to NEWT, the enrichment ratio was found to be 32.

Regarding MRWT, the enrichment ratio is at most 0.25.

In the case of QGWT, the enrichment ratio worked out at 36.

With FFWT, the enrichment ratio was at most 0.25.

In the case of KEWT, the enrichment ratio is at most 0.25.

Take VRWT: the enrichment ratio was at most 0.25.

On to MQWT, for which the enrichment ratio was determined as 21.2.

DMWT: the enrichment ratio was at most 0.25.

FQWT: the enrichment ratio was at most 0.25.

Consider YTWT, for which the enrichment ratio was at most 0.25.

For the variant ITWT, the enrichment ratio is at most 0.25.

Consider TTWT, for which the enrichment ratio worked out at 15.

Turning to NKIQ, the enrichment ratio was at most 0.25.

For the variant ENRF, the enrichment ratio was at most 0.25.

As to PLPI, the enrichment ratio was at most 0.25.

WSFP: the enrichment ratio was at most 0.25.

Consider YDQD, for which the enrichment ratio was at most 0.25.

Regarding VCTS, the enrichment ratio is at most 0.25.

As to WTPD, the enrichment ratio is at most 0.25.

Take SKDW: the enrichment ratio is at most 0.25.

Consider EAPV, for which the enrichment ratio is at most 0.25.

As to PSRQ, the enrichment ratio is at most 0.25.

Consider MGCC, for which the enrichment ratio was at most 0.25.

Consider VYFN, for which the enrichment ratio is at most 0.25.

VGPY: the enrichment ratio is at most 0.25.

For LCTR, the enrichment ratio was at most 0.25.

With RLWT, the enrichment ratio was at most 0.25.

For LRWT, the enrichment ratio is at most 0.25.

On to LEWT, for which the enrichment ratio amounted to 12.5.

Turning to SEWT, the enrichment ratio turned out to be 13.2.

For the variant ADWT, the enrichment ratio is at most 0.25.

Regarding SPWT, the enrichment ratio is at most 0.25.

On to TDWT, for which the enrichment ratio came to 25.1.

Consider TEWT, for which the enrichment ratio is 12.8.

KSWT: the enrichment ratio is at most 0.25.

LLWT: the enrichment ratio is at most 0.25.

In the case of HPWT, the enrichment ratio was at most 0.25.

Consider SLWT, for which the enrichment ratio is at most 0.25.

With MNIK, the enrichment ratio was at most 0.25.

For the variant LKPQ, the enrichment ratio is at most 0.25.

In the case of MYHS, the enrichment ratio is at most 0.25.

In the case of LAEQ, the enrichment ratio is at most 0.25.

In the case of KQHW, the enrichment ratio is at most 0.25.

For LWPI, the enrichment ratio is at most 0.25.

Take IYVA: the enrichment ratio was at most 0.25.

As to RPSC, the enrichment ratio is at most 0.25.

GEHV: the enrichment ratio is at most 0.25.

Regarding YVEW, the enrichment ratio is at most 0.25.

Take RVGM: the enrichment ratio was at most 0.25.

Regarding GGSL, the enrichment ratio came out at 3.4.

Take TISL: the enrichment ratio was found to be 19.4.

Take GLSL: the enrichment ratio was 11.5.

For the variant SLSL, the enrichment ratio came to 10.7.

As for TLSL, the enrichment ratio is 15.8.

Take GLSK: the enrichment ratio was at most 0.25.

For WISL, the enrichment ratio is at most 0.25.

TGSL: the enrichment ratio was 16.8.

With VLSL, the enrichment ratio amounted to 0.415.

NISL: the enrichment ratio was 0.771.

As to NGSL, the enrichment ratio was at most 0.25.

Regarding GDSL, the enrichment ratio is at most 0.25.

With WCCL, the enrichment ratio was at most 0.25.

With HISH, the enrichment ratio was at most 0.25.

Consider VTMH, for which the enrichment ratio was at most 0.25.

Regarding AIRA, the enrichment ratio was at most 0.25.

Take TVSY: the enrichment ratio stood at 10.4.

MVVG: the enrichment ratio was at most 0.25.

In the case of YGHF, the enrichment ratio is at most 0.25.

For KASL, the enrichment ratio is at most 0.25.

Regarding TASL, the enrichment ratio is 15.1.

SGSL: the enrichment ratio stood at 11.8.

For the variant SPSL, the enrichment ratio is at most 0.25.

In the case of TVSL, the enrichment ratio is 14.4.

For NVSL, the enrichment ratio was at most 0.25.

As to NASL, the enrichment ratio was at most 0.25.

With YWEI, the enrichment ratio was at most 0.25.

For the variant PCWT, the enrichment ratio was at most 0.25.

As for HICM, the enrichment ratio was at most 0.25.

With DTPM, the enrichment ratio is at most 0.25.

For STCQ, the enrichment ratio is 15.3.

Regarding SPCQ, the enrichment ratio is at most 0.25.

Regarding GECQ, the enrichment ratio amounted to 17.

For GECI, the enrichment ratio stood at 7.86.

Turning to GECS, the enrichment ratio is 7.23.

As for FGCQ, the enrichment ratio stood at 13.2.

For FGCS, the enrichment ratio is at most 0.25.

TGCQ: the enrichment ratio turned out to be 13.9.

FGCI: the enrichment ratio was 7.38.

Consider NGCQ, for which the enrichment ratio is at most 0.25.

Turning to SQCQ, the enrichment ratio turned out to be 3.73.

For RGCQ, the enrichment ratio is at most 0.25.

As to WIRR, the enrichment ratio was at most 0.25.

Take DKPL: the enrichment ratio was at most 0.25.

With LNCS, the enrichment ratio is at most 0.25.

Take HHGV: the enrichment ratio is at most 0.25.

In the case of NSRQ, the enrichment ratio is at most 0.25.

Regarding LTKK, the enrichment ratio was at most 0.25.

With ARTW, the enrichment ratio was at most 0.25.

For SHKM, the enrichment ratio is at most 0.25.

Consider ACGT, for which the enrichment ratio turned out to be 4.5.

As to HFGF, the enrichment ratio was at most 0.25.

Turning to MLHA, the enrichment ratio was at most 0.25.

Turning to ITCQ, the enrichment ratio is at most 0.25.

In the case of GICQ, the enrichment ratio was determined as 10.3.

On to GECA, for which the enrichment ratio was 1.47.

GECV: the enrichment ratio amounted to 16.3.

TTCQ: the enrichment ratio stood at 18.9.

For the variant GECL, the enrichment ratio amounted to 5.03.

For the variant YTCQ, the enrichment ratio stood at 1.7.

Turning to GTCQ, the enrichment ratio is 13.4.

As to GNHP, the enrichment ratio was at most 0.25.

As to DTCQ, the enrichment ratio was at most 0.25.

For the variant GNCQ, the enrichment ratio was found to be 12.1.

For the variant MTCQ, the enrichment ratio is at most 0.25.

MPVD: the enrichment ratio was at most 0.25.

In the case of LRSS, the enrichment ratio is at most 0.25.

With QFGG, the enrichment ratio is at most 0.25.

As for YYIN, the enrichment ratio was at most 0.25.

Regarding IIQY, the enrichment ratio is at most 0.25.

Take NRIW: the enrichment ratio is at most 0.25.

With HQPD, the enrichment ratio is at most 0.25.

Turning to YMHI, the enrichment ratio is at most 0.25.

In the case of FYKD, the enrichment ratio is at most 0.25.

Take HRDN: the enrichment ratio was at most 0.25.

With QQHS, the enrichment ratio was at most 0.25.

For YSME, the enrichment ratio stood at 1.23.

For the variant MDWD, the enrichment ratio was at most 0.25.

Take FRMF: the enrichment ratio is at most 0.25.

Consider NICQ, for which the enrichment ratio was at most 0.25.

In the case of GHCQ, the enrichment ratio was at most 0.25.

GGCQ: the enrichment ratio came out at 13.2.

Turning to LNMQ, the enrichment ratio is at most 0.25.

In the case of NCQG, the enrichment ratio was at most 0.25.

For TALI, the enrichment ratio is 18.1.

For the variant TALQ, the enrichment ratio came out at 15.2.

In the case of NWCN, the enrichment ratio was at most 0.25.

As to KALQ, the enrichment ratio is at most 0.25.

TALL: the enrichment ratio was found to be 12.

Turning to TADK, the enrichment ratio was at most 0.25.

Turning to KALL, the enrichment ratio is at most 0.25.

Take YACN: the enrichment ratio is at most 0.25.

With IALI, the enrichment ratio came out at 9.02.
